Bioassay records from PubChem BioAssay.
RECQ1 inh-1 = RECQ1 (human) helicase inhibition; RECQ1 DNA unwinding, red fluorescence kinetic read; Potency, µM (doses to about 57.3 µM), for inactives: at the top dose activity, negative = inhibition, most hits filed as inhibitors; hit rate 0.54% among 240,000;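 note: plate controls were vehicle for no effect and no enzyme for full effect; nearly all actives have a fitted effect of over 30% in size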
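RECQ1T1 50 nM; forked duplex (20 bp + 30-nt ss tails) 200 nM, ATP 2 mM final; pH 8.0, 2 mM MgCl2, 2.5 ug/ml poly(dI-dC); 15 min compound preincubation; discontinuous kinetic read over 2 h at RT.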
PGK inhibitor = inhibitors of T. brucei phosphoglycerate kinase; P07378; PGK/GAPDH coupled, Kinase-Glo luminescence, 60 min; Potency, µM (series often up to 57.5 µM), inactives show at the highest dose activity change, negative = inhibition, usual class: inhibitors; hit rate 0.043% among 380,000; note: nearly all actives have a fitted effect of over 60% in size
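Recombinant glycosomal PGK reaction used 1,3-bisphosphoglycerate generated in-well by GAPDH (100nM final) in 100mM TEA pH 7.6, 5mM MgCl2, 0.01% Tween-20. After 60 minutes at room temperature, ATP was read by Kinase-Glo Plus luminescence end-point.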
FEN1 inh = inhibitors of human flap endonuclease 1; P39748; Recombinant FEN1 flap cleavage, fluorescence, 15 min; Potency, µM (doses to about 114 µM), for inactives: at the top dose activity change, negative = inhibition, actives largely listed as inhibitors; hit rate 0.35% among 390,000; AID 588795; note: nearly all actives have a fitted effect of over 65% in size
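FEN1 at 10 nM, compound pretreatment for 15 min (room temperature), 50 nM final substrate to initiate; endpoint reads at 0 and 15 min; DMSO-only plates used as vehicle background.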
APE1 inh = inhibitors of human APE1 endonuclease. P27695. recombinant APE1, TAMRA/BHQ-2 abasic DNA cleavage fluorescence. Potency, µM (top dose mostly 65.8 µM), without a hit: top-dose activity change, negative = inhibition, usual class: inhibitors. hit rate 0.35% among 350,000;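 note: plate controls were vehicle for no effect and reference inhibitor for full effect; nearly all actives have a fitted effect of over 55% in size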
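Measures dequenching upon AP-site incision of a 5'-TAMRA/3'-BHQ-2 THF-containing duplex, 50 nM; human APE1 0.75 nM after 15 min room-temperature exposure to compound; kinetic three-point read at one-minute spacing.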
BLM helicase inh = blocks DNA unwinding by human BLM helicase; recombinant BLM DNA unwinding, fluorescence dequenching; hit rate 0.2% among 350,000; Potency, µM (doses to about 56.1 µM), for the others: top-dose activity change, negative = inhibition, usual class: inhibitors; P54132;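 note: plate controls were vehicle for no effect and no enzyme for full effect; nearly all actives have a fitted effect of over 35% in size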
Target sequence (P54132 whole entry, looked up): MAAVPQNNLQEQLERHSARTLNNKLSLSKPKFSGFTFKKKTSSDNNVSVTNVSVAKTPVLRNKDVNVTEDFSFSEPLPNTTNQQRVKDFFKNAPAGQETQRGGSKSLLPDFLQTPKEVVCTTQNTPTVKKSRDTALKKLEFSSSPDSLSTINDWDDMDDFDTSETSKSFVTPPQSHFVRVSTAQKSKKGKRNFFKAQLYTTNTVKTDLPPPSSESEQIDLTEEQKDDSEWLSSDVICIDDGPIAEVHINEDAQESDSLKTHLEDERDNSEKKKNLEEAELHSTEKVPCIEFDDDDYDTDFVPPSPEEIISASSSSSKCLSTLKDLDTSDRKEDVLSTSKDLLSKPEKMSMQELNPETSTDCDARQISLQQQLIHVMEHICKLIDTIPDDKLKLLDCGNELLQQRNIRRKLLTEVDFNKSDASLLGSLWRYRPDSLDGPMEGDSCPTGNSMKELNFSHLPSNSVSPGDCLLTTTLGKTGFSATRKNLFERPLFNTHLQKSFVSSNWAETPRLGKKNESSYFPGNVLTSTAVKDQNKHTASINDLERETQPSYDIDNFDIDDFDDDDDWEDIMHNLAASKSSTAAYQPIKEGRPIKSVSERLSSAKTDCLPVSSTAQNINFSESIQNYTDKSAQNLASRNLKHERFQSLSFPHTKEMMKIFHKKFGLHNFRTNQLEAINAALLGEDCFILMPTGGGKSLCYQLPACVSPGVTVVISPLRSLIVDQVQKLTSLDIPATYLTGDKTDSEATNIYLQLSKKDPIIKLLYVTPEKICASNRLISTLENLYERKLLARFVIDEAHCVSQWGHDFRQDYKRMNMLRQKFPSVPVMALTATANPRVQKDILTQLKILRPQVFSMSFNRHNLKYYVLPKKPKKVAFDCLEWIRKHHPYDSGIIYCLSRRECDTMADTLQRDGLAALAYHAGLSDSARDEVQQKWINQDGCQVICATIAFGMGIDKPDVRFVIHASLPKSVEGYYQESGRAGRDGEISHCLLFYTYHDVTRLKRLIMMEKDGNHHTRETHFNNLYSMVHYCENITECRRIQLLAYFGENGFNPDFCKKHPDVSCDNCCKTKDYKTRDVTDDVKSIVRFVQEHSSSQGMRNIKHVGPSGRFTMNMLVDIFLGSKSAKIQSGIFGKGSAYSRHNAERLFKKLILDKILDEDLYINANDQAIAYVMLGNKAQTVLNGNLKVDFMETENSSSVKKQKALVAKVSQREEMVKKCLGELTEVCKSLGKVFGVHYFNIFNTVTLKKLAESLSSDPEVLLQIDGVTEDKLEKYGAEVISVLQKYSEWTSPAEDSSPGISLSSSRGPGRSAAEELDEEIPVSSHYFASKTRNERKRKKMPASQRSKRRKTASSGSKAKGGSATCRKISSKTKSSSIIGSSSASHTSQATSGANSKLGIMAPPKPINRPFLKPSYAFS
RECQ1 inh conf = confirmation of human RECQ1 helicase inhibitors. hit rate 28% among 610. RECQ1 helicase DNA unwinding, fluorescence. AID 2708. shares compounds with RECQ1 inh-1. Potency, µM (doses to about 229 µM), for the others: at the top dose activity change, negative = inhibition, actives largely listed as inhibitors; note: nearly all actives have a fitted effect of over 45% in size
RECQ1 ADP FP = displaces ADP in a fluorescence polarization counter-screen for RECQ1 hits; shares compounds with RECQ1 inh-1; ADP fluorescence polarization displacement counterscreen; Potency, µM (top dose mostly 228 µM), for the others: at the top dose activity change, negative = inhibition, most hits filed as inhibitors; hit rate 27% among 530; AID 2711; note: nearly all actives have a fitted effect of over 45% in size
RECQ1 inh-2 = confirmation of human RECQ1 helicase inhibitors; shares compounds with RECQ1 inh-1; recombinant RECQ1 DNA unwinding, red fluorescence; Potency, µM (series often up to 119 µM), for the others: at the top dose activity, negative = inhibition, hits mostly inhibitors; hit rate 15% among 1,100; AID 504841; note: nearly all actives have a fitted effect of over 50% in size
* = called active by the depositor; i = inactive; ? = inconclusive; nt = not tested or not shown; + = active, no number; ! = repeats disagree; [ ] = dose if it differs, or a comment. Only some compounds are listed: those with a hit (about 0.74% of all), similar ones and a draw of the others. Calls come from the whole dose curve; as a rule, active = well fitted curve in the direction sought with a large enough effect; inconclusive = small, poorly fitted or top-dose-only effect, or another doubt; inactive = no such curve, though single readings can be large; an effect the other way counts as inactive or inconclusive. Unless noted, % is set by controls: 0 for no effect and ±100 for the full control effect; potency is the fitted concentration of half-maximal effect.

SMILES | RECQ1 inh-1 | PGK inhibitor | FEN1 inh | APE1 inh | BLM helicase inh | RECQ1 inh conf | RECQ1 ADP FP | RECQ1 inh-2
CCC(=O)Nc1ccc(C(=O)COC(=O)C(CCSC)NC(=O)COc2ccccc2)cc1 (stereo not given) | nt | -4% | -14% | 12% | nt | nt | nt | nt
Cc1cc(CNC(=O)Cc2c(F)cccc2Cl)nn1C | -2% | i | 14% | 4% | -4% | nt | nt | nt
Cc1cc(C(=O)OCC(=O)c2ccc(Cl)c([N+](=O)[O-])c2)c2cccc(C)c2n1 | 18µM* | -1% | 7% | ? | -17% | nt | nt | -13%
Cn1c(O)c(C2=c3ccccc3=NC2=O)[nH]c1=S | 5% | -9% | 0% | -3% | 1% | nt | nt | nt
O=C(/C=C/c1ccco1)Nc1nc(-c2ccccc2)cs1 | i | -5% | 3% | -6% | -8% | nt | nt | nt
CCO[C@H]1OC(C(=O)O)=C[C@@H](C(C)(C)C)[C@@H]1CCCO | nt | i | 2% | nt | nt | nt | nt | nt
CC(=O)Nc1cccc(NC(=O)CCn2c(=O)sc3ccccc32)c1 | 2% | 8% | 3% | 0% | 2% | nt | nt | nt
COc1ccc2c(c1)CCc1c(C(=O)N(C)c3ccccc3)noc1-2 | 4.5µM* | i | -14% | -2% | -3% | 6%[114 µM] | ? | -12%
O=C(C1CCCO1)N1CCN(c2ccccn2)CC1 (stereo not given) | i | -1% | 20% | 7% | -2% | nt | nt | nt
COc1cc(C[C@@H](C)[C@@H](C)Cc2ccc(O)c(OC)c2)ccc1O | nt | 6% | -2% | -16% | nt | nt | nt | nt
COc1ccc(Cl)cc1NC(=O)CN(C)CC(=O)Nc1ccc(C)cc1Br | 35µM* | 6% | -10% | -12% | -8% | nt | nt | -19%
CN(C)c1ncc(S(=O)(=O)c2ccccc2)c(-c2ccccc2Cl)n1 | i | 0% | -8% | -4% | -9% | nt | nt | nt
CCCOc1ccc(Cc2nn3c(=O)/c(=C/c4ccco4)sc3nc2=O)cc1 | 25µM* | -27% | ? | ? | -4% | nt | nt | ?
C=CCN1C(=O)CS/C1=N\S(=O)(=O)c1ccc(Cl)cc1 | ? | i | -2% | -4% | 0% | nt | nt | -10%
CC(=O)NCCOc1c(C)cc(S(N)(=O)=O)cc1C | i | 3% | 2% | 19% | -1% | nt | nt | nt
Cc1c(O)c(S(=O)(=O)c2ccccc2)c(=O)n(-c2ccccc2)c1-c1ccccc1 | 0% | 1% | 4% | 5% | -12% | nt | nt | nt
COc1cccc2c1C(=O)c1c(O)c3c(c(O)c1C2=O)C[C@@](O)(C(=O)CO)C[C@@H]3OC1C[C@@H](N)[C@H](O)[C@H](C)O1 (stereo not given in full) | 16µM* | nt | nt | 10µM* | 28µM* | nt | 0.4µM* | nt
CCOC(=O)c1ccc(CC(=O)c2ccc(O)cc2O)o1 | -3% | -2% | -1% | -2% | 0% | nt | nt | nt
O=C1C=C(O)C(n2cncn2)C(c2ccc3c(c2)OCO3)C1 (stereo not given) | ? | 24% | -2% | -8% | -6% | nt | nt | -20%
COc1ccc(S(=O)(=O)Nc2cccc(S(=O)(=O)N3CCCCCC3)c2)cc1 | -11% | i | 8% | 9% | -1% | nt | nt | nt
COc1ccc(C(C)=O)cc1CSc1nnc(C)s1 | i | nt | 5% | 0% | -1% | nt | nt | nt
O=[N+]([O-])c1ccc(-c2cnc(SCc3ccccc3Cl)[nH]2)cc1 | ? | -4% | -22% | -7% | -11% | nt | nt | -25%
FC(F)(F)c1cc(-c2ccc3c(c2)OCO3)nc(NCc2ccco2)n1 | -13% | -3% | -19% | -4% | -9% | nt | nt | nt
Cc1ccc(N2NC(=O)/C(=C/c3ccc(-c4ccc(Cl)c(C(=O)O)c4)o3)C2=O)cc1C | i | -8% | -1% | -10% | -4% | nt | nt | nt
Cc1ccc(S(=O)(=O)NNC(=O)c2c(O)c3ccccc3[nH]c2=O)cc1 | -2% | 9% | 14% | 2% | 0% | nt | nt | nt
SMILES | RECQ1 inh-1 | PGK inhibitor | FEN1 inh | APE1 inh | BLM helicase inh | RECQ1 inh conf | RECQ1 ADP FP | RECQ1 inh-2
CCOC(=O)C1=C(C)N=c2s/c(=C/c3ccccc3)c(=O)n2C1c1ccc(OC)c(OC)c1 (stereo not given) | -12% | -10% | -7% | -3% | 0% | nt | nt | nt
COc1ccc(NS(=O)(=O)c2ccc(O)c(NC(=O)c3ccc(S(=O)(=O)N4CCCC4)cc3)c2)cc1 | 5% | 7% | 9% | -2% | -6% | 8% | 5% | nt
COc1ccc(S(=O)(=O)NCCSCc2ccco2)cc1 | ? | -7% | 1% | ? | -16% | nt | nt | -15%
CCCCC1=CC2=CC(=O)C(C)(OC(=O)CC)C(=O)C2=CN1Cc1ccco1 (stereo not given) | ? | -1% | -4% | ? | -6%[12.4 µM] | nt | nt | -11%
O=C(NCc1ccccn1)C1CCN(S(=O)(=O)c2cc(Cl)ccc2Cl)CC1 | ? | -8% | -1% | 19% | 0% | nt | nt | -4%
CC(C)(C)c1ccc(-c2nnc(SCCC#N)n2C2CCCC2)cc1 | 14µM* | 0% | -5% | 11% | -8% | -1%[114 µM] | 16%[91.9 µM] | -16%
Cc1ccccc1Cn1c(C(=O)OC(C)C)cc2c1ccn2C | -13% | 2% | -15% | 10% | -6% | nt | nt | nt
O=C(CSc1ccc(Cl)cc1)Nc1ccc(-c2nc3ccccc3[nH]2)cc1 | 28µM* | -7% | -16% | -6% | -11% | nt | nt | -28%
COc1ccc2nc(-c3ccco3)c(-c3ccco3)nc2c1 | ? | -16% | ? | 8.9µM* | 13µM* | nt | nt | 2%
O=C1OC(c2ccc(F)cc2)=C/C1=C\c1ccc([N+](=O)[O-])o1 | 22µM* | nt | nt | 3% | -23% | -5%[114 µM] | nt | nt
CSc1ccc(S(=O)(=O)NC2CC3CCC2C3)cc1 (stereo not given) | nt | i | -13% | 5% | -10% | nt | nt | nt
COc1ccc(NC(=O)c2ccc(NC(=O)CCS(=O)(=O)c3cccs3)cc2)cc1 | nt | 8% | -11% | 6% | -6% | nt | nt | nt
Cn1c(SCC(N)=O)nnc1-c1cnccn1 | i | -5% | -1% | 1% | 0% | nt | nt | nt
Cc1ccc(N2CC(C(=O)NCc3ccc(C)n3C)CC2=O)cc1 (stereo not given) | ? | 2% | 7% | -7% | -9% | nt | nt | -9%
S=c1[nH]nc(-c2cc(-c3ccco3)[nH]n2)n1-c1ccccc1Cl | 7.9µM* | -10% | ? | 14µM* | 5% | 15%[114 µM] | ? | nt
